TAG inh = inhibitors of triacylglycerol accumulation, primary screen, cell-based, uHTS, fluorescence, H9c2; H9c2 cells, Nile Red lipid (TAG) fluorescence; cells loaded with 200 µM oleic acid; hit rate 0.66% among 230,000; inhibition, % at 12.5 µM; AID 651582, 2012;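 active means pattern-corrected inhibition of lipid staining of at least 50% with the nuclear-stain viability signal not falling by more than 50%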
iPSC survival up = enhancers of single-cell hiPSC survival, primary screen, ATPlite luminescence | 100% = ROCK inhibitor wells, 0% = DMSO | hit rate 0.044% among 360,000 | survival enhancement, % at 20 µM; in the data active means survival enhancement above about 18%;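 further: cells exposed to compounds for 16 hours before the ATP read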
CRFR2-BP ag = agonists of CRF-BP/CRF-R2 complex, primary screen, cell-based, HEK293, calcium dye fluorescence, uHTS. CRF-binding protein / CRF receptor 2 complex (human). calcium dye fluorescence (FLIPR); percent of saturating CRF peptide response. activation, % at 13.2 µM. hit rate 0.46% among 350,000;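 active means activation of at least 50%, plus an integration ratio under a set limit after plate pattern correction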
SKN-1 inh = suppressors of acrylamide-induced Pgst-4::GFP reporter in worms, primary screen, SKN-1 inhibitor project, whole organism, uHTS, GFP/RFP fluorescence ratio, strain VP596 | C. elegans VP596 Pgst-4::GFP/RFP ratio, 24 h | inhibition, % at 21.8 µM | hit rate 0.49% among 360,000 | AID 624304, 2012;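 active means interference check ratio from 0.5 to 1.5 plus GFP to RFP signal ratio inhibition reaching or exceeding a fixed threshold, cut at about 30% in these data, passing the limit was not always enough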
Cardio protect = cardioprotection against H2O2-induced cell death, primary screen, uHTS, H9c2 cells, ATPLite luminescence. H9c2 cardiomyocytes, H2O2 injury protection, 2 h. protection from H2O2 cell death, % at 20 µM. hit rate 0.63% among 360,000;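 active means compounds giving at least 50% protection of heart cells from peroxide-induced death in the single-dose screen, raw or plate-pattern-corrected value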
CRFR2-BP antag = antagonists of CRF-BP/CRF-R2 complex, primary screen, cell-based, HEK293, calcium dye fluorescence, uHTS. CRF-induced calcium fluorescence. inhibition, % at 11.8 µM. hit rate 0.59% among 350,000. AID 588475, 2011;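 active means inhibition of the ligand-induced calcium signal above about 50% at the single tested concentration, limit read from the data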
Each line names hits and unclear results; the compound was inactive in the other large screens. Compounds with a hit are over-represented: about 2.5% of the library has one in this group of screens.

O=C1c2cccc3cc([N+](=O)[O-])cc(c23)C(=O)N1CCN1CCCC1	none (no result: TAG inh)
COc1c(Cl)cnn(-c2ccc(C)cc2)c1=O	iPSC survival up 27 (no result: TAG inh)
CCN(CC)C(=S)Sc1c(-c2ccccc2)c2cc(Cl)ccc2[nH]c1=O	CRFR2-BP ag 71, SKN-1 inh 35
CC1=C(C(=O)OCC(C)C)C2(O)C(=O)c3ccccc3C2(O)N1 (stereo not drawn)	none
COc1cccc(/C=N/Nc2nc3ccccc3[nH]2)c1O	TAG inh 59
Nc1[nH]c(C(=O)c2ccccc2)c(-c2ccncc2)c1C(=O)NCCc1c[nH]c2ccccc12	none (no result: TAG inh, CRFR2-BP ag, Cardio protect, CRFR2-BP antag)
Cc1ncc(CO)c2c1Oc1nc(-c3ccccc3)nc(SCC(=O)Nc3cccc(O)c3)c1C2	Cardio protect 63 (no result: TAG inh)
COc1ccc(CN2C(=O)CN(S(C)(=O)=O)CC2(C)C(=O)NCc2ccccc2)cc1OC (stereo not drawn)	none (no result: TAG inh, iPSC survival up, CRFR2-BP ag, Cardio protect, CRFR2-BP antag)
COc1ccc(OC)c(/C=N/NC(=O)CCc2c(C)n[nH]c2C)c1	none
CCOCCCNC(=O)C(c1ccc(Cl)cc1)N1CCN(c2ccccc2)CC1 (stereo not drawn)	none
O=C(Cn1cc(S(=O)(=O)N2CCCC2)c(S(=O)(=O)N2CCCC2)c1)NCc1ccco1	none (no result: TAG inh)
CC1Sc2ccc(S(=O)(=O)N3CCC(C(=O)NCC(C)c4ccccc4)CC3)cc2NC1=O (stereo not drawn)	CRFR2-BP antag 53 (no result: TAG inh)
Cc1ccc(N=C2C(=O)Nc3c(C)cccc32)cc1	none (no result: TAG inh)
O=C(CSC1=NNC(c2ccccn2)S1)Nc1cccc(Cl)c1 (stereo not drawn)	Cardio protect 60.9
CCCC(=O)Nc1ccc(-c2nc3cc(C)ccc3o2)cc1	none
O=c1c2c(-c3ccccc3)csc2nc2c3ccccc3c(NCCN3CCOCC3)nn12	TAG inh 100
COc1ccc(OC)c(N(CC(=O)Nc2cccnc2)S(=O)(=O)c2ccc(OC)c(OC)c2)c1	Cardio protect 50.0
CC(C(=O)Nc1sccc1C(N)=O)N1C(=O)C2CC=CCC2C1=O (stereo not drawn)	CRFR2-BP antag 63
CC(C)(C)C(=O)NC(=S)NNC(=O)c1sc2ccccc2c1Cl	CRFR2-BP ag 226 (no result: TAG inh)
CCc1nc(CN(C)C(=O)C2CCC(=O)N(CCc3cccc(F)c3)C2)no1 (stereo not drawn)	none
CCCC(=O)N1CCCC(c2cc(C(=O)NCc3ccccc3)no2)C1 (stereo not drawn)	none (no result: CRFR2-BP ag, CRFR2-BP antag)
CCN(CC(=O)Nc1c(F)cccc1F)C(=O)CCCc1nc2ccccc2c(=O)[nH]1	none
COc1ccc(C(=O)NNC(=S)NC(=O)C(C)(C)C)cc1	CRFR2-BP ag 127
Cc1ccc(-c2cc(C(=O)N/N=C/c3c(C)nn(-c4ccccc4)c3C)[nH]n2)cc1	TAG inh 68.7, SKN-1 inh 47.2 (no result: CRFR2-BP ag, CRFR2-BP antag)
CC(=O)NC(C)c1cc(Cl)c2cccnc2c1O (stereo not drawn)	Cardio protect 58
COc1ccc(C2=Nc3ccccc3N(C(=O)c3ccc(C(F)(F)F)cc3)C2C(=O)NCc2ccccc2)cc1 (stereo not drawn)	none (no result: TAG inh, iPSC survival up, CRFR2-BP ag, Cardio protect, CRFR2-BP antag)
CCCN(CC(=O)Nc1ccc(F)c(F)c1F)C(=O)CCc1nc2ccccc2c(=O)[nH]1	Cardio protect 68
Cc1ccc(NC(=O)CSc2ccc(-c3ccccn3)nn2)cc1	Cardio protect 54
CNS(=O)(=O)c1ccc(C(=O)NCC(=O)NC(C)c2cccs2)cc1 (stereo not drawn)	none
COc1cc(C(=O)OCC(=O)NC2CCCCC2)cc2c1OCCO2	none
COc1ccccc1-c1noc(-c2cccs2)n1	none (no result: TAG inh)
NS(=O)(=O)c1ccc(NC(=O)CSc2nnc(COc3ccccc3Cl)n2C2CC2)cc1	CRFR2-BP antag 63 (no result: TAG inh)
COc1ccc(C2N=C(c3ccccc3)NO2)cc1OC (stereo not drawn)	none (no result: TAG inh)
COCCNC(=O)C1(C)CCCN(Cc2csc(-c3ccc(Cl)cc3)n2)C1 (stereo not drawn)	none (no result: CRFR2-BP ag, CRFR2-BP antag)
Cc1ccc(C)c(N2CCN(S(=O)(=O)c3ccc4c(c3)C(C)(C)C(=O)N4C)CC2)c1	CRFR2-BP antag 127
O=C(O)CCC(=O)Nc1ccc(-c2nc3ccc(C(=O)c4ccccc4)cc3[nH]2)cc1	none
COc1cc(-c2ccc3oc(-c4ccsc4)cc(=O)c3c2)cc(OC)c1OC	Cardio protect 55.9
CN(C)CCn1c2ccccc2c2nc3ccc([N+](=O)[O-])cc3cc21	TAG inh 56
CCOC(=O)/C=C/[C@H]1CCc2cccc(Cl)c2O1	none
